# Data taken from the supplement of paper PMC7411054.
# Assays:
# Conditions in all cases: treatment time: 24 h
# [1] = test system: HepG2-ACTB-RAB5A; assay: lowest phenotypically active concentration; higher = less potent
# Summary of the method: (§1)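 Two criteria together defined phenotypic activity: deviation and reproducibility. Deviation meant ≥3 of 4 wells beyond the 95th percentile of Euclidean distances in solvent control wells, and reproducibility meant a median replicate Pearson correlation above the 95th percentile of non-replicates. Wells had been treated for 24 h at 0.3, 1, 3 or 9 µM in fifteen gene-edited A549, HepG2 and WPMY1 reporter lines before live imaging.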
# [2] = test system: HepG2-CANX-COX4; assay: as above
# Summary of the method: as §1
# [3] = test system: HepG2-GM130-SQSTM1; assay: as above
# Summary of the method: as §1
# [4] = test system: HepG2-TUBA1B-RELA; assay: as above
# Summary of the method: as §1
# [5] = test system: WPMY1-ACTB-RAB5A; assay: as above
# Summary of the method: as §1
# [6] = test system: WPMY1-CANX-COX4; assay: as above
# Summary of the method: as §1
# [7] = test system: WPMY1-GM130-SQSTM1; assay: as above
# Summary of the method: as §1
# [8] = test system: WPMY1-TP53BP1-CLTA; assay: as above
# Summary of the method: as §1
# [9] = test system: WPMY1-TUBA1B-RELA; assay: as above
# Summary of the method: as §1
# [10] = test system: WPMY1-ACTB-RAB5A; assay: phenotypically active (imaging signature differs from DMSO and reproducible) at any of 0.3-9 uM (binary (1 = active, 0 = inactive)); higher = active
# Summary of the method: as §1
Compound,lowest phenotypically active concentration [1] [µM],lowest phenotypically active concentration [2] [µM],lowest phenotypically active concentration [3] [µM],lowest phenotypically active concentration [4] [µM],lowest phenotypically active concentration [5] [µM],lowest phenotypically active concentration [6] [µM],lowest phenotypically active concentration [7] [µM],lowest phenotypically active concentration [8] [µM],lowest phenotypically active concentration [9] [µM],phenotypically active [10]
CN1CCN(c2ccc(OC(F)(F)F)c(Nc3ncc4c(n3)-c3c(c(C(N)=O)nn3CCO)CC4)c2)CC1,≤ 0.3,≤ 0.3,≤ 0.3,≤ 0.3,≤ 0.3,1,1,≤ 0.3,≤ 0.3,1 (active)
CCC1=C[C@@H]2CN(C1)Cc1c([nH]c3ccccc13)[C@@](C(=O)OC)(c1cc3c(cc1OC)N(C)[C@H]1[C@@](O)(C(=O)OC)[C@H](OC(C)=O)[C@]4(CC)C=CCN5CC[C@]31[C@@H]54)C2 [vinorelbine],≤ 0.3,≤ 0.3,≤ 0.3,≤ 0.3,≤ 0.3,≤ 0.3,≤ 0.3,≤ 0.3,≤ 0.3,1 (active)
O=C(Nc1ccc(-c2ccnc(Nc3ccc(N4CCOCC4)cc3)n2)cc1)[C@@H]1CCCN1,3,3,3,3,3,3,3,3,3,1 (active)
Cc1c(C(=O)N2CCOc3ccc(-c4ccc(N)nc4)cc3C2)ccc(S(C)(=O)=O)c1F,3,3,3,3,3,3,3,3,9,1 (active)
C=CC(=O)Nc1cccc(Nc2nc(Nc3ccc(OCCOC)cc3)ncc2F)c1,3,3,3,9,3,3,3,9,3,1 (active)
Cc1c(CN2CCN(C(=O)[C@H](C)O)CC2)sc2c(N3CCOCC3)nc(-c3cnc(N)nc3)nc12,≤ 0.3,≤ 0.3,≤ 0.3,≤ 0.3,≤ 0.3,≤ 0.3,≤ 0.3,≤ 0.3,≤ 0.3,1 (active)
CC(C)(C)Nc1nc(Nc2ccc(C(N)=O)cc2)cc(N)c1C#N,3,3,3,3,3,9,3,3,9,1 (active)
Cc1cc(Nc2ncc3c(n2)N(C)C(=O)N(c2cc(NC(=O)c4cccc(C(F)(F)F)c4)ccc2C)C3)n(C)n1 [Pluripotin],≤ 0.3,≤ 0.3,≤ 0.3,≤ 0.3,≤ 0.3,1,≤ 0.3,1,1,1 (active)
CC(=O)O[C@H]1C(=O)[C@@]2(C)[C@H]([C@H](OC(=O)c3ccccc3)[C@]3(O)C[C@H](OC(=O)[C@H](O)[C@@H](NC(=O)c4ccccc4)c4ccccc4)C(C)=C1C3(C)C)[C@]1(OC(C)=O)CO[C@@H]1C[C@@H]2O [paclitaxel],≤ 0.3,≤ 0.3,≤ 0.3,≤ 0.3,≤ 0.3,9,≤ 0.3,≤ 0.3,≤ 0.3,1 (active)
